The values that follow come from PubChem BioAssay AID485297 (National Center for Advancing Translational Sciences (NCATS), 2010).

In all, about 320,000 compounds went through this assay and about 9,100 (2.8%) were called active. Another 3% or so got no clear call; they are omitted. Calls come from the whole dose curve; as a rule, active = well fitted activation curve with a large enough effect; inconclusive = small, poorly fitted or top-dose-only effect; inactive = no such curve, though single readings can be large or run the other way. The entries come from a sample that favours actives as a whole. Where a call stands in place of a potency, no number is given.
Potency is the fitted concentration of half-maximal effect.

The nature of the experiment: qHTS Assay for Rab9 Promoter Activators. Note: nearly all actives have a fitted effect of over 60% in size. To be noted: Huh7 Rab9 promoter-luciferase reporter, luminescence, 24 h; series mostly up to 9.22 µM. A digest of the protocol:
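Rab9 promoter-driven luciferase in stably transfected Huh7 cells; 1500 cells/well rested 2 h, exposed to compound in DMSO for 24 h at 37 °C, 5% CO2. Luminescence read 10 min after adding luciferase reagent at ambient temperature.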
As to `C1=C(CCNc2ncnc3c2cnn3-c2ccccc2)CCCC1`, the Potency was 2.82 µM (active).
The value for `CCCc1cc(-c2nc(-c3ccc(C)cc3)cs2)ccn1` was “inactive”; that for `CN(CC(=O)Nc1c(Cl)cccc1Cl)C(=O)CC1OC(=O)c2ccccc21` (stereo unspecified) was “inactive”; that for `Nc1ccc(-n2nncc2-c2ccco2)cc1` was “inactive”.
As for `Cc1ccc(-c2noc(CSc3nnc(-c4ccncc4)n3-c3ccc(F)cc3)n2)cc1`, the Potency entry was “inactive”.
For `COc1ccccc1N1CCN(C(=O)Cn2nnc(-c3cccs3)n2)CC1`, the Potency entry was “inactive”.
The value for `Cc1nnc2n1N=C(c1ccccc1)CS2` was “inactive”; that for `COc1cccc(CC(=O)Nc2ccc(-c3csc(C)n3)cc2)c1` was “inactive”; that for `COc1cc(C(=O)OCc2ccc([N+](=O)[O-])cc2)cc(OC)c1OC` was “inactive”.
The result for `Cc1ccccc1Nc1nc(N)nc(COC(=O)CCC(=O)c2ccc(F)cc2)n1` reads “inactive”.
The result for `CN(CCOc1ccccc1)C(=O)c1cc(-c2ccco2)nc2ccccc12` reads “inactive”.
Consider `CCN(c1ccccc1)S(=O)(=O)c1cc(C(=O)NCc2ccccn2)ccc1C`, for which the Potency result was “inactive”.
The result for `Cn1c(-c2ccc(F)cc2)cc2onc(-c3ccccc3Cl)c2c1=O` reads 0.891 µM (active); that for `CCCCN(CC(=O)Nc1cccc(S(=O)(=O)N2CCCC2)c1)Cc1nc2ccccc2c(=O)[nH]1`, “inactive”; that for `CCc1cccc(NC(=O)COC(=O)c2cc(=O)c3ccccc3o2)c1`, “inactive”.
The result for `N/C(=N\OC(=O)c1ccc([N+](=O)[O-])cc1)c1ccccn1` reads 0.316 µM (active).
The result for `CCSc1ccccc1C(=O)Nc1ccc2c(c1)OCO2` reads “inactive”; that for `Cc1ccc(-c2nc3c(cnn3-c3ccccc3)c(=O)o2)cc1`, “inactive”; that for `O=C(Nc1ccccc1-c1nc2ccccc2[nH]c1=O)c1cccs1`, “inactive”.
`CC1CCN(C(=O)COC(=O)CCC(=O)c2cccs2)CC1`: the Potency result was “inactive”.
For `Cc1ccccc1Nc1nc(-c2cccnc2)cs1`, the Potency was 2 µM (active).
The value for `O=C(Nc1ccccc1N1CCN(C(=O)c2ccccc2)CC1)c1ccc2c(c1)OCO2` was “inactive”.
The value for `CN1CCN(S(=O)(=O)c2ccc(N3CCN(c4ccccc4O)CC3)c([N+](=O)[O-])c2)CC1` was “inactive”.
The result for `COc1ccccc1C(CNC(=O)c1ccc(C)c(S(=O)(=O)N2CCCCC2)c1)N(C)C` (stereo unspecified) reads “inactive”; that for `O=c1oc2ccc(C#CC3(O)CCCCC3)cc2cc1-n1cc(-c2ccsc2)nn1`, “inactive”; that for `Cc1c(NC(=O)Nc2ccccc2)cccc1[N+](=O)[O-]`, “inactive”.
For the molecule `Cc1ccc(-c2csc(NC(=O)C3=COCCO3)n2)cc1C`, the Potency entry was “inactive”.
For the molecule `CCCC(=O)N1c2ccc(-c3csc(N)n3)cc2CC1C` (stereo unspecified), the Potency was 2.82 µM (active).
The value for `O=C(c1cc(-c2ccc(F)cc2)on1)N1CCN(c2ccc(F)cc2)CC1` was “inactive”.
Turning to `CCCCN(C(=O)c1ccc2ccccc2c1)c1c(N)n(CCCC)c(=O)[nH]c1=O`, the Potency result was “inactive”.
For `CCOc1ccc2nc(C(=O)N3CCCC(C)C3)sc2c1` (stereo unspecified), the Potency was 1.78 µM (active).
The value for `COc1nc(-c2ccc(Cl)cc2)ccc1-c1noc(-c2cccs2)n1` was “inactive”; that for `Cc1noc(NS(=O)(=O)c2ccc(N/C=C/C(=O)c3ccccc3)cc2)c1C` was “inactive”; that for `CCn1nnnc1SCC(=O)c1ccc(C)cc1C` was 3.55 µM (active).
For the molecule `O=C(Nc1ccccc1N1CCOCC1)c1ccncc1`, the Potency result is “inactive”.
Consider `O=c1c2ccccc2c(-c2ccc(F)cc2)nn1-c1ccc(C(F)(F)F)cc1`, for which the Potency entry is “inactive”.
Regarding `COc1ccc(CNC(=O)COC(=O)CCS(=O)(=O)c2ccc(C)cc2)cc1OC`, the Potency entry is “inactive”.
The value for `Cc1ccc(NC(=O)CCCNC(=O)c2ccc(Cl)cc2)cc1S(=O)(=O)N1CCCCC1` was “inactive”.
In the case of `c1ccc2[nH]c(-c3nc4ccccc4[nH]3)nc2c1`, the Potency is 0.631 µM (active).
With `C=CC(=O)OCCOCCOCCOCCOC(=O)C=C`, the Potency result was “inactive”.
The value for `COc1ccc2nc(NC(=O)[C@@H]3CCCN3C(=O)c3cccs3)sc2c1` was “inactive”.
The value for `O=S(=O)([N-]c1nc2ccccc2nc1-[n+]1ccc(Cc2ccccc2)cc1)c1ccc(Br)s1` was “inactive”; that for `COc1ccccc1CC(=O)Nc1ccc(F)cc1F` was “inactive”; that for `O=C(Nc1ccc(Cl)cc1)c1ccsn1` was 1.78 µM (active).
In the case of `Cc1cccc(C(=O)O)c1[N+](=O)[O-]`, the Potency result was “inactive”.
Consider `CN(Cc1cccnc1)C(=O)c1cc(COc2ccc3ncccc3c2)on1`, for which the Potency result was “inactive”.
`CCOC(=O)/C(C#N)=C/c1ccc(N2CCCCC2)cc1`: the Potency is 3.16 µM (active).
Regarding `Cc1cc(/C=N/NC(=O)c2cccnc2)c(C)n1CC(C)C`, the Potency is 2.82 µM (active).
As for `O=C(CSc1ccccc1)Nc1cccc(S(=O)(=O)N2CCCCC2)c1`, the Potency entry is “inactive”.
The value for `Cc1ccc(OCC(=O)Nc2ccc(-c3nnc(-c4ccco4)o3)cc2)cc1` was 2.82 µM (active).
With `O=C(c1ccc(Cl)c(S(=O)(=O)N2CCCCCC2)c1)N1CCN(c2ccc(O)cc2)CC1`, the Potency result is “inactive”.
The value for `COc1ccc(S(=O)(=O)N2CCN(CC(=O)N3c4ccccc4CC3C)CC2)cc1OC` (stereo unspecified) was “inactive”.
The value for `Cc1cc(C(C)(C)C)n2nc(C)c(-c3ccccc3)c2n1` was “inactive”; that for `Cc1ccc(C)c(OCc2cc(C(=O)N3CCN(c4cnccn4)CC3)no2)c1` was “inactive”.
In the case of `O=C(NC1CCCCC1)c1ccc(-c2ccc(Cl)cc2)o1`, the Potency was 2.82 µM (active).
The value for `c1cnc(N2CCN(c3ccc4ccccc4n3)CC2)nc1` was 3.16 µM (active).
As for `O=C(c1cc(COc2ccc(F)c(F)c2)on1)N1CCOCC1`, the Potency result was “inactive”.
The value for `O=C(COC(=O)c1ccccc1Cl)NC1CCCCCCC1` was “inactive”.
As for `Cc1[nH]n(C)c(=O)c1C(=O)c1c(-c2c(Cl)cccc2Cl)noc1C`, the Potency entry is “inactive”.
Regarding `CCOc1ccc(NC(=S)N2CCC(NC(=O)c3ccccc3)CC2)cc1`, the Potency result was “inactive”.
The value for `COc1cccc(-c2nc3cc(C)ccc3o2)c1` was 3.98 µM (active).
The result for `COc1ccc(NC(=O)c2ccc(C#CC(C)(C)O)cc2)cc1` reads “inactive”; that for `O=[N+]([O-])c1ccc2oc(-c3cccc(O)c3)nc2c1`, 3.16 µM (active); that for `COc1ccc2oc(-c3cccc(NC(=O)CSc4ccc(Cl)cc4)c3)nc2c1`, 3.55 µM (active).
The result for `CSc1ncccc1C(=O)Nc1ccc2c(c1)OCO2` reads “inactive”; that for `CC(=O)c1ccc(NC(=O)CSC(=S)N2CCCC2)cc1`, “inactive”; that for `CCn1c(=O)c(=O)n(CC)c2cc(N3CCCCC3)c(NC(=O)c3ccc(Cl)cc3)cc21`, “inactive”.
Consider `CCOc1ccc2nc(N(CCN(C)C)C(=O)c3ccc4ccccc4c3)sc2c1`, for which the Potency result was “inactive”.
For `CCOc1cccc(-n2nnnc2-c2ccc(OC)cc2)c1`, the Potency entry was “inactive”.
For `O=C(c1ccc(F)cc1)N1CCCC(c2nc(-c3cccs3)no2)C1` (stereo unspecified), the Potency entry was “inactive”.
The value for `COc1cccc(-n2c(SCC(=O)NC3CCS(=O)(=O)C3)nc3ccccc3c2=O)c1` (stereo unspecified) was “inactive”; that for `CCNc1nc(-c2cc3ccccc3o2)cs1` was 1.26 µM (active).
For the molecule `O=C(CSC(=S)N1CCOCC1)c1cc(Br)cc(Br)c1O`, the Potency entry is “inactive”.
Take `COc1cccc(C(=O)Nc2cc3c(cc2Br)OCCCO3)c1`: the Potency was 2.82 µM (active).
Take `CC1(C)O[C@@H]2[C@H](O1)[C@@H](COS(=O)(=O)O)O[C@H]2n1ccc(=O)[nH]c1=O`: the Potency result is “inactive”.
In the case of `O=C(Nc1ccccc1)N1CCC(C(=O)N2CCN(Cc3ccccc3)CC2)CC1`, the Potency result was “inactive”.
The result for `CCN(C(=O)CSc1nc(N)cc(=O)[nH]1)C1CCS(=O)(=O)C1` (stereo unspecified) reads “inactive”.
Take `COc1ccc(C(=O)NCc2nnc(SCCOc3ccccc3)n2C)cc1`: the Potency result was “inactive”.
The result for `CCCc1cc(C(=O)Nc2ccc(C(=O)OC)cc2)cs1` reads “inactive”; that for `CCC(=O)Nc1ccc(C(=O)NNC(=O)c2ccc(Cl)cc2)cc1`, “inactive”; that for `CC(OC(=O)c1ccccc1NCCO)C(=O)Nc1ccnn1C(C)C` (stereo unspecified), “inactive”.
As to `O=C(Nc1cccc([N+](=O)[O-])c1)c1ccc2c(c1)OCO2`, the Potency result is “inactive”.
On to `O=S(=O)(NC1CCN(S(=O)(=O)c2ccc3c(c2)OCCO3)CC1)c1c(F)cccc1F`, for which the Potency result was “inactive”.
The value for `c1ccc(CSc2nnc(-c3ccco3)n2Cc2ccccc2)cc1` was 3.55 µM (active).
Consider `Cc1ccc(-n2ncc3c(Nc4cccc(C(=O)O)c4)ncnc32)cc1`, for which the Potency is 0.355 µM (active).
The result for `Cc1c(NC(=O)c2cc(-c3ccc(Br)cc3)on2)c(=O)n(-c2ccccc2)n1C` reads “inactive”; that for `O=C(Nc1cc(C(F)(F)F)ccc1Cl)c1cc2nc3c(c(C(F)(F)F)n2n1)CCCC3`, 1.78 µM (active); that for `O=c1c2ccccc2nc2n1C(CSc1ccc(Cl)cc1)CN2` (stereo unspecified), “inactive”.
The result for `COc1cc2c(cc1OC)CN(C(C)C(=O)Nc1cccc(S(=O)(=O)N3CCOCC3)c1)CC2` (stereo unspecified) reads “inactive”; that for `O=C(Nc1cccc(S(=O)(=O)N2CCCCC2)c1)c1ccc2c(c1)OCO2`, “inactive”.
The value for `Cc1[nH]n(-c2cccc(Cl)c2)c(=O)c1-c1ccc(Cl)cc1` was “inactive”; that for `Cc1nn(Cc2ccccc2)c(C)c1C(=O)NCCCN1CCCC1=O` was “inactive”.
As for `O=C(CCNS(=O)(=O)c1ccccc1)NCCCc1ccccc1`, the Potency entry is “inactive”.
The result for `COc1ccc(C(=O)Nc2cccc(S(C)(=O)=O)c2)cc1` reads “inactive”; that for `CN(CC(=O)NC1CCN(Cc2ccccc2)CC1)S(=O)(=O)c1ccc(Cl)s1`, “inactive”; that for `Cc1ccc(-c2nc3ccccc3[nH]2)cc1N`, 1.41 µM (active).
The value for `CCN1/C(=C/c2ccc3ccc(C)cc3[n+]2CC)Sc2ccccc21` was “inactive”.
`Cc1cccc(C)c1NC(=O)CN(C)C(=O)CCC(=O)c1ccccc1`: the Potency entry is “inactive”.
The value for `O=C(Nc1cccc(C(=O)NC2CC2)c1)c1ccc(F)c(S(=O)(=O)N2CCOCC2)c1` was “inactive”; that for `O=C(Nc1nnc(-c2ccc(F)cc2)s1)c1c(F)cccc1Cl` was “inactive”; that for `C=CCSc1ccc(S(=O)(=O)N2CCN(C)CC2)cn1` was “inactive”.
For the molecule `COc1ccc(/C=C/c2noc(-c3ccccc3OC(C)=O)n2)cc1`, the Potency was 2.24 µM (active).
The value for `CN(Cc1cnccn1)C(=O)c1cc(COc2cccc(C(F)(F)F)c2)on1` was “inactive”; that for `O=C(NCCc1nnc2ccc(SCC(=O)N3CCOCC3)nn12)c1ccccc1` was “inactive”; that for `O=C(NCc1ccccc1CN1CCCC1)c1cccc(S(=O)(=O)Nc2ccc(F)cc2)c1` was “inactive”.
With `COc1ccc(-c2nnc3ccc(SCc4ccccc4)nn23)cc1`, the Potency entry was “inactive”.
The value for `CN(C)CCn1c(=S)[nH]c2ccc(Cl)cc2c1=O` was “inactive”; that for `CC(=O)c1cc(C#N)c(SCC(=O)Nc2nccs2)nc1C` was 1.26 µM (active).
With `CCN(c1ccccc1)S(=O)(=O)c1ccc(OCC(=O)N2CCCC2)cc1`, the Potency entry was “inactive”.
`CCN(CC)c1ccc(C(=O)N/N=C/c2ccc(N3CCOCC3)cc2)cc1`: the Potency entry was “inactive”.
With `CC(NC(=O)COC(=O)c1cc(=O)[nH]c2ccccc12)c1ccccc1` (stereo unspecified), the Potency entry is “inactive”.
